CYP2C9 act = human CYP2C9 activators, primary screen, biochemical, luminescence; Cytochrome P450 2C9 (Homo sapiens), P11712; AID 1024, 2008; 96,000 tested, 1.4% active; activation factor at 5 µM; recombinant CYP2C9, luciferin-H conversion; hits give high values; factor 1 = untreated enzyme, 0 = blocked;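 active means activation factor of 2 or more for CYP2C9 at a 5 µM dose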
CYP2C19 activ = human CYP2C19 activators, primary screen, biochemical, luminescence. 96,000 tested, under 10 active. Cytochrome P450 2C19 (Homo sapiens), P33261. recombinant CYP2C19, luciferin-H EGE luminescence; hits give high values; 0 = fully inhibited enzyme, 1 = untreated enzyme. activation factor at 5 µM;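 active means activation factor of at least 2 at 5 µM in the primary screen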
CYP2C9 inh = blockers of cytochrome P450 2C9 activity – biochemical, luminescence, ADME assay, primary screen; inhibition, % at 5 µM; P11712; 96,000 tested, 20% active; CYP2C9 Supersomes, luciferin-H conversion;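 active means blocking of liver enzyme CYP2C9 beyond about 50% at 5 µM, limit read from the data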
CYP2C19 inhib = blockers of cytochrome P450 2C19 activity – biochemical, luminescence, ADME assay, primary screen; P33261; CYP2C19 Supersomes, luciferin-H EGE luminescence, 30 min; inhibition, % at 5 µM; 96,000 tested, 21% active; AID 778, 2007;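 active means CYP2C19 inhibition above a set limit at 5 µM in the primary screen, cut at about 50% in these data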
Cav32 inh = Cav3.2 calcium influx blockers – cell-based, Fluo-4 calcium fluorescence, FDSS, MLSMR library, primary screen. Voltage-dependent T-type calcium channel subunit alpha-1H (Homo sapiens), O95180. Cav3.2-expressing cells; hits give low values. B-score at 10 µM. 100,000 tested, 4% active;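 active means single-dose well whose peak fluorescence ratio is a statistical outlier from its plate by either plate-standardised score or position-corrected B-score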
Of the large screens only hits and unclear results are named; the others gave an inactive call. This is a sample that favours compounds with a hit; in the whole collection about 27% have one here.

CC1CN(C(=O)CN2C(=O)c3ccccc3C2=O)CC(C)O1 (stereo not drawn)	none
O=C(NCC(c1cccnc1)N1CCN(c2ccccc2F)CC1)OCc1ccccc1 (stereo not drawn)	CYP2C9 inh 94, CYP2C19 inhib 91
N#CCCN(Cc1ccccc1)C(=S)NC(=O)c1ccccc1	CYP2C9 inh 92.7
CC(=O)NCCCc1c[nH]c2ccc(Cl)cc12	CYP2C19 inhib 80.5
CC(C)Sc1nc(N2CCOCC2)c2c(c1C#N)CC(C)(C)N(C)C2	CYP2C9 inh 97, CYP2C19 inhib 64
CC1CCN(CC(O)COC2CCC(C(C)(C)C)CC2)CC1 (stereo not drawn)	none
CCCCOc1ccccc1NC(=O)C=C(C)C	none
Cc1ccc(-c2noc(C3CCN(C(=O)Nc4ccc(C#N)cc4)CC3)n2)o1	CYP2C9 inh 61, CYP2C19 inhib 83
CCOC(=O)c1[nH]c2ccc(C)cc2c1NC(=O)CN1CCCCC1	CYP2C19 inhib 60
COc1ccc(OC)c(S(=O)(=O)N2CCN(C)CC2)c1	none
Fc1cccc(-c2cc3nc4c(c(N5CCC6(CC5)OCCO6)n3n2)CCCC4)c1	CYP2C9 inh 74
O=c1[nH]c2ccccc2n1Cc1ccc(Cl)cc1	CYP2C19 inhib 72.8
Cc1cc(C)c(S(=O)(=O)N2CCN(c3ccc([N+](=O)[O-])c(-n4nc(C)cc4C)c3)CC2)c(C)c1	CYP2C9 inh 60
COC(=O)c1ccccc1OCC(=O)N1CCN(c2ccc(F)cc2)CC1	none
Cc1ccccc1CNC(=O)c1ccc(CSCc2ccccc2)cc1	Cav32 inh -5.9
CO[C@H]1O[C@@H]2O[C@@]3(C)CC[C@H]4[C@H](C)CC[C@@H]([C@H]1C)[C@@]24OO3	none (no result: CYP2C9 act, CYP2C19 activ, CYP2C9 inh, CYP2C19 inhib)
Nc1cc(C(=O)OCC(=O)NCc2ccco2)ccc1Cl	CYP2C19 inhib 60
CCOc1ccc(-c2n[nH]c(C)c2Oc2ccc(OC)cc2)c(O)c1	CYP2C9 inh 99, CYP2C19 inhib 100
OCCN1CCOCCN(CCO)CCOCC1	none
Cc1cc(C)nc(SCC(=O)c2cc3ccccc3oc2=O)n1	CYP2C19 inhib 58.0 (no result: Cav32 inh)
CC1=C(C(=O)OCC2CCCO2)C(c2cccc(C(F)(F)F)c2)C2=C(CC(c3ccco3)CC2=O)N1 (stereo not drawn)	CYP2C9 inh 88, CYP2C19 inhib 94
CCOC(=O)CSc1nc(N)c(C#N)c(CC(C)C)c1C#N	none
COc1ccc(C(=O)NC(=S)NCc2ccccc2)cc1	none (no result: Cav32 inh)
CCOC(=O)N1CCC(NC(=O)c2ccc(NC(=O)C3CCCO3)cc2)CC1 (stereo not drawn)	none
Cc1cccc(-c2onc3ccc(C4(C)OCCO4)cc23)c1	CYP2C9 inh 93.4, CYP2C19 inhib 88.5
CC1CN(S(=O)(=O)c2cccc(C(=O)OCC(=O)Nc3ccc4c(c3)OCO4)c2)CC(C)O1 (stereo not drawn)	none
CN(C)c1ccc(/C=N/Nc2ccc(-n3ccnc3)nn2)cc1	CYP2C9 inh 69.6, CYP2C19 inhib 62.0
Cc1nn(-c2ccccc2)c2c1C1(C(=O)N(C(C)C)c3ccccc31)C(C#N)=C(N)O2 (stereo not drawn)	none
COc1ccc(CNC(=O)C2CSC(=O)C2)cc1 (stereo not drawn)	none
CN(CC(N)=O)S(=O)(=O)c1ccc(F)cc1	none
Cc1ccc(NC(=O)CC2Oc3ccccc3NC2=O)c(C)c1 (stereo not drawn)	none
CC(C)Sc1nc(N2CCCC2)c2c(c1C#N)CC(C)(C)OC2	CYP2C9 inh 87, CYP2C19 inhib 61
COC(=O)c1[nH]c2ccc(C)cc2c1NC(=O)Nc1ccccc1OC	none (no result: Cav32 inh)
COc1ccc(-c2nc(C#N)c(N3CCOCC3)o2)cc1OC	none
c1ccc2c(N3CCCCCC3)nc(-c3ccncc3)nc2c1	CYP2C9 inh 80, CYP2C19 inhib 76
c1cncc(-c2nc(N3CCCCCC3)c3ccccc3n2)c1	CYP2C9 inh 77 (no result: Cav32 inh)
CC(=O)N1CCc2c(sc(NC(=O)c3ccc4c(c3)OCCO4)c2C#N)C1	none
N#Cc1c(C(F)(F)F)cc(-c2ccc(Cl)cc2)[nH]c1=O	CYP2C9 inh 55, Cav32 inh -8.7
CCCCOc1ccccc1C1NC(=O)NC(C)=C1C(=O)OCCOC (stereo not drawn)	none (no result: CYP2C9 act, CYP2C19 activ, CYP2C9 inh, CYP2C19 inhib)
Cc1cc(-c2ccccc2)nn1-c1nc2c(c(=O)[nH]c(=O)n2C)n1C	none (no result: Cav32 inh)
O=c1c2[nH]c3ccc(Br)cc3c2ncn1CCCn1ccnc1	CYP2C9 inh 89.1, CYP2C19 inhib 81.8
COc1ccc(N2CCN(S(=O)(=O)c3ccc(Br)s3)CC2)cc1	none
COc1ccc(N=Nc2nc3ccc(Br)cc3n2C)cc1	none (no result: Cav32 inh)
C=CCn1c(NCc2ccccc2)nc2ccccc21	none
COC(=O)C1(Cc2ccccc2)NC(c2ccccc2C)C2C(=O)N(c3ccc4c(c3)OCO4)C(=O)C21 (stereo not drawn)	none (no result: CYP2C9 act, CYP2C19 activ, CYP2C9 inh, CYP2C19 inhib)
CC(C)n1c(N2CCN(C(=O)Nc3ccccc3)CC2)nc2ccccc21	CYP2C9 inh 52.3
COc1ccccc1NC(=O)C1CCCCN1S(=O)(=O)c1ccc(F)cc1 (stereo not drawn)	CYP2C9 act 2.7
Cc1cccc(-c2noc(CN(C(=O)C(c3ccccc3)c3ccccc3)C(C)C)n2)c1	CYP2C9 inh 51, Cav32 inh -6.7
COC(=O)c1ccc(N=c2sc(C(=O)OC)cc(=O)n2C)cc1	none (no result: CYP2C9 act, CYP2C19 activ, CYP2C9 inh, CYP2C19 inhib)
Cc1ccccc1-c1nc(S(=O)(=O)c2ccc(Br)cc2)c(NCc2cccnc2)o1	CYP2C9 inh 66.3, CYP2C19 inhib 82.0, Cav32 inh -2.54
Cc1cc(C)nc(NC(=O)c2c(-c3ccccc3Cl)noc2C)n1	none
Cc1[nH]c2ccc(-c3nnc(SCC(=O)NCc4ccco4)n3Cc3ccccc3)cc2c1C	CYP2C9 inh 65.5
CC1CCN(C(c2cccs2)c2nnnn2Cc2ccccc2)CC1 (stereo not drawn)	CYP2C19 inhib 88.5
CCCN1Cc2cccc(C(=O)Nc3ccc4c(c3)OCO4)c2C1=O	CYP2C9 inh 59.8 (no result: Cav32 inh)
Cc1ccc2nc(NC(=O)CSCC(=O)OCC(=O)c3ccc(Br)cc3)sc2c1	none (no result: Cav32 inh)
Cn1c(=O)c2c(ncn2CC(O)CNc2ccc(Br)cc2)n(C)c1=O (stereo not drawn)	CYP2C19 inhib 74.6
CC1CCN(c2nc(-c3ccccc3)cc(C(F)(F)F)n2)CC1	none
c1ccc(N2OCC3Cn4c(nc5ccccc54)C32)cc1 (stereo not drawn)	none (no result: CYP2C9 act, CYP2C19 activ, CYP2C9 inh, CYP2C19 inhib)
COc1cccc(-c2cc(N)nn2C(=O)Nc2ccc(Cl)cc2)c1	none
CN(NC(=O)Nc1ccc(Cl)cc1)c1ncc(C(F)(F)F)cc1Cl	none (no result: CYP2C9 act, CYP2C19 activ, CYP2C9 inh, CYP2C19 inhib)
COc1ccc(S(=O)(=O)N=C2C=C(C)C(=O)C(C)=C2)cc1	CYP2C19 inhib 66
CCCCNc1nnc(SCC(=O)N2CCN(S(=O)(=O)c3ccc4ccccc4c3)CC2)s1	CYP2C9 inh 87, CYP2C19 inhib 79
CCOC(=O)C1=C(O)CSC1=Nc1ccccc1	none

Assay outcomes deposited in PubChem BioAssay by several laboratories.
